This excerpt belongs to a sample that is enriched for hits.
IDE exosite inh: insulin-degrading enzyme (human) exo-site inhibition. P14735. purified IDE, FL-6b probe fluorescence polarization; active compounds read low. z-score at 20 µM. hit rate 6.3% among 17,000. AID 1259349;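 active means z-score of -3 or lower, meaning strong loss of probe binding signal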;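 further: His-tagged human IDE residues 42-1019 made in E. coli with 30 nM FL-6b probe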
Target sequence (P14735 42-1019 limits assumed): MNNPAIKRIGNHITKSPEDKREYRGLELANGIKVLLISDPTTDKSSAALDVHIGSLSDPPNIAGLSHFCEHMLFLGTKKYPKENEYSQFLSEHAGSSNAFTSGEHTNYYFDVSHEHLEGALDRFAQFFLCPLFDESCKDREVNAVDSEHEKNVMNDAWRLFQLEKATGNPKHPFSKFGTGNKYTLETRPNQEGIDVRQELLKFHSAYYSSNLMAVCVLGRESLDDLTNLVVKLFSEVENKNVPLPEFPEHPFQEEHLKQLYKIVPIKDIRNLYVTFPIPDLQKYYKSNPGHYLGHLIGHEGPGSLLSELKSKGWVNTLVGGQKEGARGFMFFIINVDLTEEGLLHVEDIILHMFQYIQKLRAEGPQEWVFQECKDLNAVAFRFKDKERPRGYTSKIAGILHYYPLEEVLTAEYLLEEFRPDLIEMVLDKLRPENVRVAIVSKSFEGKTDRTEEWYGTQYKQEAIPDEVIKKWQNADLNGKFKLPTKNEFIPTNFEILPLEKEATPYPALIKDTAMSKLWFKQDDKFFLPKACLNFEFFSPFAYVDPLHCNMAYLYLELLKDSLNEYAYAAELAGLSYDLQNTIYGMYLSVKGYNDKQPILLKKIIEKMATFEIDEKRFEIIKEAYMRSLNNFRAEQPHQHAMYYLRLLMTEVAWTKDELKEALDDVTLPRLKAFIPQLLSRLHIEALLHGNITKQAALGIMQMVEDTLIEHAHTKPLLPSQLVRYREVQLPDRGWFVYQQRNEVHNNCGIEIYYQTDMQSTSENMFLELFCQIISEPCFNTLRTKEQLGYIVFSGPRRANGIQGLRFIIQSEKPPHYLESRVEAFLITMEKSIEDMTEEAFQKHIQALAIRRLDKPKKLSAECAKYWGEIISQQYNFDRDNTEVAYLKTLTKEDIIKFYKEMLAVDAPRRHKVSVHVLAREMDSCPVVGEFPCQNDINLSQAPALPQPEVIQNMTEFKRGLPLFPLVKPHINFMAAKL
Each line names hits and unclear results; the compound was inactive in the other large screens; ! = not confirmed by another sample.

O=C(c1ccccc1)N1CC(=O)N2[C@@H](CO)[C@@H](c3ccc(C#Cc4ccccc4)cc3)[C@@H]2C1	IDE exosite inh -9.13
CS(=O)(=O)N1[C@H](C#N)[C@H](c2ccccc2-c2ccc(F)cc2)[C@H]1CO	none
O=C(Cc1ccccn1)N1CC(=O)N2[C@H](CO)[C@@H](c3ccc(-c4ccccc4)cc3)[C@H]2C1	none
O=C(Nc1ccccc1)N1CC(=O)N2[C@H](C1)[C@H](c1ccc(-c3ccc(F)cc3)cc1)[C@@H]2CO	none
CN1CCN(C(=O)C[C@H]2CC[C@H]3[C@@H](COC[C@H](O)CN3C(=O)c3ccccc3F)O2)CC1	none
COc1ccc(NC(=O)N2CCCCN3[C@@H](CO)[C@H](c4ccc(-c5ccccc5C)cc4)[C@@H]3C2)cc1	IDE exosite inh -10.3
CCC(=O)N1[C@@H]2Cn3c(ccc(-c4ccccc4F)c3=O)[C@H]1[C@@H](C(=O)NC1CCC1)[C@@H]2CO	none
COc1ccc(S(=O)(=O)N(C)C[C@H]2OCCCC[C@H](C)Oc3ccc(NC(=O)Cc4ccccc4)cc3C(=O)N([C@@H](C)CO)C[C@@H]2C)cc1	none
N#C[C@@H]1[C@H](c2ccccc2C2=CCCC2)[C@@H](CO)N1C(=O)CN1CCOCC1	none
CS(=O)(=O)N1CCCCN2[C@H](CO)[C@H](c3ccc(C4=CCCC4)cc3)[C@@H]2C1	none
CC(=O)N1CC(=O)N2[C@@H](CO)[C@H](c3ccc(-c4ccncc4)cc3)[C@@H]2C1	none
O=C(CC1CC1)N1CC(=O)N2[C@@H](CO)[C@@H](c3ccc(C#Cc4ccccc4)cc3)[C@@H]2C1	IDE exosite inh -11
COc1ccccc1-c1ccc([C@H]2[C@H]3CN(Cc4ccncc4)CCCCN3[C@H]2CO)cc1	IDE exosite inh -4.7
CN(C)CC#Cc1ccc([C@H]2[C@@H](CO)N3CCCCN(C(=O)NC4CCCC4)C[C@@H]23)cc1	none
O=C(c1cccnc1)N1CC(=O)N2[C@@H](CO)[C@@H](c3ccc(/C=C/c4ccccc4)cc3)[C@@H]2C1	IDE exosite inh -8.61
O=C(c1ccccc1F)N1CC(=O)N2[C@H](CO)[C@H](c3ccc(C#Cc4ccccc4)cc3)[C@@H]2C1	none
CNC[C@H]1Oc2c(NC(=O)Nc3cccc4ccccc34)cccc2C(=O)N([C@@H](C)CO)C[C@H]1C	none
C[C@H]1CCCCO[C@H](CN(C)C(=O)Nc2ccc3c(c2)OCO3)[C@@H](C)CN([C@@H](C)CO)C(=O)c2cc(NS(=O)(=O)c3ccc(F)cc3)ccc2O1	none
OC[C@H]1[C@@H](c2ccc(-c3ccccc3)cc2)[C@@H]2CN(CCC(F)(F)F)CCCCN12	none
O=C(c1ccncc1)N1CC(=O)N2[C@H](CO)[C@H](c3ccc(-c4ccccc4)cc3)[C@@H]2C1	none
O=C(C1CC1)N1CC(=O)N2[C@H](CO)[C@@H](c3ccc(C#CCc4ccccc4)cc3)[C@@H]2C1	none
O=C(c1ccccc1)N1CC(=O)N2[C@H](C1)[C@H](c1ccc(/C=C/c3ccccc3)cc1)[C@@H]2CO	none
COc1ccccc1CN1C[C@@H]2N[C@H](C1)C2c1ccc(-c2cccc(C#N)c2)cc1 (stereo partly drawn)	IDE exosite inh -4!
COc1ccc(NC(=O)N2CCCCN3[C@H](CO)[C@@H](c4ccc(-c5ccccc5C)cc4)[C@H]3C2)cc1	none
N#C[C@@H]1[C@H](c2ccc(C3=CCCCC3)cc2)[C@@H](CO)N1S(=O)(=O)c1cccc(F)c1	none
O=C(C1CCCCC1)N1CC(=O)N2[C@H](CO)[C@@H](c3ccc(-c4ccccc4F)cc3)[C@H]2C1	none
COc1ccccc1CN1C[C@@H]2N[C@H](C1)C2c1ccc(-c2ccncc2)cc1 (stereo partly drawn)	none
O=C(c1ccccc1F)N1CC(=O)N2[C@@H](CO)[C@@H](c3ccc(-c4cccnc4)cc3)[C@@H]2C1	none
Cc1ccccc1-c1ccc(C2[C@@H]3CN(Cc4ccc5c(c4)OCO5)C[C@H]2N3)cc1 (stereo partly drawn)	IDE exosite inh -4.3!
Cc1cccc(-c2ccc([C@@H]3[C@@H](CO)N4CCCCN(S(=O)(=O)c5ccccc5C)C[C@@H]34)cc2)c1	IDE exosite inh -20.3
OC[C@@H]1Nc2ccc(-c3cccc(F)c3)cc2[C@H]2[C@@H]1CCN2Cc1ccc(F)cc1	none
C/C=C/c1ccccc1[C@H]1[C@@H](C#N)N(C(=O)NC2CCCCC2)[C@H]1CO	none
Cc1ccccc1-c1ccc(C2[C@@H]3CN(Cc4cocn4)C[C@H]2N3)cc1 (stereo partly drawn)	IDE exosite inh -3.01!
N#Cc1ccc(-c2ccc([C@@H]3[C@@H](CO)N4C(=O)CNC[C@@H]34)cc2)cc1	none
CCC(=O)N1CCCCN2[C@@H](CO)[C@@H](c3ccc(/C=C/c4ccccc4)cc3)[C@@H]2C1	none
O=C(c1cccc(F)c1)N1CC(=O)N2[C@H](CO)[C@@H](c3ccc(-c4ccccc4)cc3)[C@H]2C1	none
CCc1cnc(N2[C@H](C#N)[C@@H](c3ccccc3C3=CCCC3)[C@@H]2CO)s1	none
C[C@@H]1CN([C@H](C)CO)C(=O)c2cc(NC(=O)CCCCCC(=O)Nc3ccccc3N)ccc2O[C@@H](C)CCCCO[C@H]1CN(C)Cc1ccc(Cl)c(Cl)c1	none
O=C(C1CC1)N1CC(=O)N2[C@H](CO)[C@H](c3ccc(-c4ccccc4F)cc3)[C@H]2C1	IDE exosite inh -7.85
CCS(=O)(=O)N1CCCCN2[C@H](CO)[C@H](c3ccc(-c4ccccc4)cc3)[C@H]2C1	none
COc1ccc2c3c(n(C)c2c1)[C@H](CO)N(Cc1ccccc1F)CC31CCN(C(=O)C2CCOCC2)CC1	none
COc1cccc(C#Cc2ccc([C@@H]3[C@H](CO)N4C(=O)CN(C(=O)c5ccncc5)C[C@@H]34)cc2)c1	IDE exosite inh -5.1
Cc1ccccc1-c1ccc([C@H]2[C@H]3CN(S(=O)(=O)Cc4ccccc4)CCCCN3[C@H]2CO)cc1	none
O=C(C1CC1)N1CC(=O)N2[C@H](CO)[C@@H](c3ccc(C#CCc4ccccc4)cc3)[C@H]2C1	none
CCC(=O)N1[C@H](CO)[C@H](c2ccc(C#CC3(O)CCCC3)cc2)[C@@H]1CNC(C)=O	none
O=C(c1ccccc1F)N1CC(=O)N2[C@@H](CO)[C@H](c3ccc(-c4ccccc4)cc3)[C@@H]2C1	none
Cc1ccc(-c2ccc([C@@H]3[C@@H](CO)N4C(=O)CN(C(=O)Cc5ccccn5)C[C@@H]34)cc2)cc1	none
C[C@@H]1CCCCO[C@@H](CN(C)Cc2ccncc2)[C@H](C)CN([C@@H](C)CO)C(=O)c2cc(NS(=O)(=O)c3ccc(Cl)cc3)ccc2O1	none
Cc1ccccc1-c1ccc([C@H]2[C@@H](CO)N3CCCCN(S(=O)(=O)Cc4ccccc4)C[C@@H]23)cc1	none
COc1ccccc1NC(=O)N1[C@H](C#N)[C@@H](c2ccccc2)[C@@H]1CO	none
COc1ccc(NC(=O)N2CCCCN3[C@H](CO)[C@H](c4ccc(-c5ccccc5F)cc4)[C@H]3C2)cc1	none
COc1ccc(NC(=O)N(C)C[C@@H]2OCCCC[C@@H](C)Oc3ccc(NC(=O)c4ccncc4)cc3C(=O)N([C@H](C)CO)C[C@H]2C)cc1	none
CCCC#Cc1ccc([C@@H]2[C@@H](CO)N3CCCCN(CCC)C[C@@H]23)cc1	none
O=C(C[C@@H]1CC[C@@H]2[C@H](COC[C@@H](O)CN2Cc2ccc(F)cc2)O1)NCCc1ccccc1	none
C(=C\c1ccc(C2[C@H]3CNC[C@@H]2N3Cc2ccccn2)cc1)/c1ccccc1 (stereo partly drawn)	IDE exosite inh -3.8!
OC[C@H]1[C@@H](c2ccc(-c3ccc(F)cc3)cc2)[C@@H]2CN(Cc3cccnc3)CCCCN12	none
CN(C)CC#Cc1ccc([C@@H]2[C@@H](CO)N3CCCCN(S(=O)(=O)c4ccccc4F)C[C@@H]23)cc1	none
Cc1noc(C)c1NC(=O)Nc1ccc2c(c1)C(=O)N([C@@H](C)CO)C[C@@H](C)[C@@H](CN(C)Cc1ccc3c(c1)OCO3)OCCCC[C@H](C)O2	none
COc1ccc(C#Cc2ccc([C@@H]3[C@@H](CO)N4C(=O)CN(C(=O)c5ccncc5)C[C@H]34)cc2)cc1	none
O=C(c1cccnc1)N1CC(=O)N2[C@H](CO)[C@H](c3ccc(/C=C/c4ccccc4)cc3)[C@@H]2C1	IDE exosite inh -10.3
